Laboratory results taken from paper PMC4336329 (PLoS ONE, 2015).
About 14,000 (4.5%) of roughly 310,000 compounds showed an effect of 50% or more. The effect is printed as a negative number. Shown is part of a subset that was picked to be rich in strong results.

target: human ether-à-go-go-related gene (hERG) potassium channel (human, UniProt Q12809); assay: primary screen, population patch clamp on CHO cells stably expressing hERG; higher = less effect of the substance
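Also: peak tail current of the secondary pulse compared with the same well before compound.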

Sequence of human ether-à-go-go-related gene (hERG) potassium channel (Q12809 whole entry, looked up): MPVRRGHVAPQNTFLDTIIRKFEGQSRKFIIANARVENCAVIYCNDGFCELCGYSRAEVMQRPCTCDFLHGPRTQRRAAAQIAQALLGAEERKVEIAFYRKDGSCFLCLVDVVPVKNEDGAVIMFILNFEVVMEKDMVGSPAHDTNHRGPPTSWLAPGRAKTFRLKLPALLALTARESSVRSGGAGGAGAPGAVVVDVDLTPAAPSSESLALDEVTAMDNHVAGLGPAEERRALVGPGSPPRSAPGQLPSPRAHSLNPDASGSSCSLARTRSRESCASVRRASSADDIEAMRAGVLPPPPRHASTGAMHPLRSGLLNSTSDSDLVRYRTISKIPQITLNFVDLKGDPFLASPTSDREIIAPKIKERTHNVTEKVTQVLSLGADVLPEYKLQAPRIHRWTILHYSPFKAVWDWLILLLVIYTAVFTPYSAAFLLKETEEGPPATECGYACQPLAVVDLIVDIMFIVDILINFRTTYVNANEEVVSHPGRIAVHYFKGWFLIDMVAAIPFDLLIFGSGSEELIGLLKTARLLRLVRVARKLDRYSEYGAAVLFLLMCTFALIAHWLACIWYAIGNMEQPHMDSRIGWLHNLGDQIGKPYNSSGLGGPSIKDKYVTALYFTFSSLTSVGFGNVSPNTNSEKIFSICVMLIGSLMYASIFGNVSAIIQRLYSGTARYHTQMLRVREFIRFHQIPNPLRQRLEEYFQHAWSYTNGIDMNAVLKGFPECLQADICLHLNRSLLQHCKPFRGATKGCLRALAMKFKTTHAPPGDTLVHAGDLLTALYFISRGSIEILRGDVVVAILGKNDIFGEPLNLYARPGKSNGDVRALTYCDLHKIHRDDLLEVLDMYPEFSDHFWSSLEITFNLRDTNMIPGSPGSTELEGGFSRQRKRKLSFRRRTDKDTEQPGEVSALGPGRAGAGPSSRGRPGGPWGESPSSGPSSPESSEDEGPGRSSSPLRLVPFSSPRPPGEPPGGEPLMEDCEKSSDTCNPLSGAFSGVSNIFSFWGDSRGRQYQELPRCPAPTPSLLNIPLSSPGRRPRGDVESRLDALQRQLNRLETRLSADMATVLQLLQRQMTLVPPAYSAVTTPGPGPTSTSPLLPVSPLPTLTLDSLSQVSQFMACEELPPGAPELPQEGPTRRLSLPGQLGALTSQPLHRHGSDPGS

Compound | hERG current change (%, negative = inhibition) at 10uM
Cc1ccc(Oc2ccccc2/C=C/C(=O)O)cc1 | 14.6%
O=C(COc1ccccc1)N1CCN(C2CC3CCC2C3)CC1 (stereo not drawn) | 7.39%
Cc1ccc(SCCCCN2CCOCC2)cc1.Cl | -24.6%
COc1cccc(C(=O)Nc2nnc(-c3ccccc3)s2)c1OC | 4.52%
CCN1CCCC1Cn1cnc2c([nH]c3ccc(C)cc32)c1=O (stereo not drawn) | -70%
Cc1ccc(C)c(N2CCN(C(=O)c3ccc(CS(=O)Cc4ccc(Cl)cc4)o3)CC2)c1 (stereo not drawn) | -26.9%
CCN(CC)CCNC(C(=O)Nc1ccc([N+](=O)[O-])cc1Br)c1ccccc1 (stereo not drawn) | -77%
Cc1oc(-c2cccs2)nc1CN1CCN(CCC(C)C)C(CCO)C1 (stereo not drawn) | -27.6%
CCOc1ccc2nc(N3CCCC(C(=O)NC4CCCC4)C3)sc2c1 (stereo not drawn) | -0.903%
CCc1ccc2nc(N(CCCN(C)C)C(=O)c3ccc4c(c3)OCCO4)sc2c1.Cl | -48.3%
CCCCN(C)C(=O)c1cn(CC)c2ccc(S(=O)(=O)N(C)C)cc2c1=O | 8.08%
O=C(c1ccc(Br)o1)N1CCN(c2ncccn2)CC1 | 0.956%
COc1ccc(C(=O)NC2=C(C#N)CCC2)cc1OC | 9.08%
CCOc1ccc(S(=O)(=O)n2ccnc2C)cc1 | 14.5%
Cc1nc(Nc2ccccc2)sc1-c1ccccc1 | 1.73%
COc1cc2c(C)nc(C)c(C#N)c2cc1OC.Cl | -5.92%
CCOC(=O)C1(Cc2ccccc2)CCN(Cc2nccn2CC)CC1 | -20%
CCCOc1ccc2oc(=O)c3c(c2c1)CCCN3C(=O)CN1CCc2ccccc2C1 | -24.1%
CCC(=O)NC(C)c1nc2ccccc2n1C (stereo not drawn) | 1.29%
O=C(CSc1nnc(-c2cccc(S(=O)(=O)N3CCOCC3)c2)n1C1CCCCCC1)NCc1ccccc1 | -17.5%
Cc1cccc(N(C)c2cc(C)nc3nc(C)nn23)c1 | -15.8%
Cc1ccc(C(=O)/C=C/NCc2ccc(F)cc2)cc1 | -9.71%
CC#CCN1c2ccccc2[C@]23C[C@@H](C(=O)OC)N(C(=O)c4ccco4)C2=NC(C(=O)OC)=C(C(=O)OC)[C@H]13 | -2.03%

Compound | hERG current change (%, negative = inhibition) at 10uM
CCCCN(C(=O)c1cccc(S(=O)(=O)N2CCCC2)c1)c1c(N)n(CCC)c(=O)[nH]c1=O | 4.89%
O=C(/C=C/N1CCN(Cc2ccccc2)CC1)C(F)(F)F | 4.36%
Cc1ccc(-c2nnc(N3CCC(C)CC3)c3ccccc23)cc1 | 3.1%
Cc1cc(C)c(OCCCNCc2ccccc2)c(Br)c1.O=C(O)C(=O)O | -10.7%
CC(CC(=O)N1CCN(S(=O)(=O)c2ccc([N+](=O)[O-])cc2)CC1)c1ccccc1 (stereo not drawn) | -67.8%
CCOc1ccc2nc(N3CCCC(C(=O)NCCCN4C(C)CCCC4C)C3)sc2c1 (stereo not drawn) | -54.7%
Cc1ccc2c(=O)cc(C(=O)NCCc3ccc(S(N)(=O)=O)cc3)oc2c1 | 9.13%
Cc1ccc(NS(=O)(=O)c2ccc3[nH]c(=O)[nH]c3c2)cc1 | 21%
CN(Cc1nc(-c2cnccn2)no1)CC1(c2ccccc2)CC1(C)C (stereo not drawn) | 4.2%
CCN(CC)C(=O)c1cccc(-c2ccc(OC)cc2)c1 | -17%
CC(C(=O)N1CCCC1)c1ccc([N+](=O)[O-])cc1 (stereo not drawn) | -0.0422%
O=C(CN1C(=O)COc2ccc(S(=O)(=O)N3CCOCC3)cc21)NCc1ccccn1 | -1.38%
CC1CCN(C(=O)CN2C(=O)C(=O)N(C(C)C)C2=O)c2ccccc2S1 (stereo not drawn) | -4.64%
COc1ccccc1NC(=O)COC(=O)c1ccccc1C(=O)N1CCN(c2ccccc2)CC1 | -42.3%
COc1cc(CN2CCN(C(=O)CC(C)C)CC2)cc(OC)c1O.O=C(O)C(=O)O | -0.00662%
CCOC(=O)c1c(C)[nH]c(N=Nc2ccc(OC)cc2)c1C | -0.496%
COc1ccc(NC(=O)NCc2ccncc2)cc1 | 13.8%
CCOC(=O)C1(Cc2ccccc2)CCN(Cc2ccon2)CC1 | 0.71%
O=C(c1cc2c(=O)oc3ccccc3c2s1)N1CCOCC1 | -0.51%
COc1ccc(OCc2csc(N)n2)cc1 | 39.4%
O=C(c1ccc(F)cc1)N1CCC(N2CCOCC2)CC1 | -5.45%
CN(C)/C=N/c1ncn(-c2ncc(C(F)(F)F)cc2Cl)n1 | 17.5%
COc1ccccc1C(=O)NC(=O)COc1cc(Cl)ccc1Cl | 0.882%

Compound | hERG current change (%, negative = inhibition) at 10uM
CC1CCCCN1C(=O)c1ccc(S(=O)(=O)N2CCCCC2C)cc1 (stereo not drawn) | -9.35%
Cc1ccc2cc(CN(CCc3ccccc3)C(=S)NCCCN(C)C)c(=O)[nH]c2c1 | -72%
Cc1cccc(NCc2ccccc2)c1 | 5.29%
CCn1c(NN)nc2sc3c(c2c1=O)CCC3 | 17.5%
O=c1[nH]nc(Cc2ccc([N+](=O)[O-])cc2)c2ccccc12 | -70.2%
COc1ccc(C(=O)CCN2CCN(c3ccccc3OC)CC2)cc1.Cl | -50.3%
CCn1c(=O)[nH]c(=O)c2c(N)c(C(=O)c3cc(F)ccc3F)sc21 | -57.4%
Cc1cc(C(=O)NN)c(C)o1 | 10.3%
Cc1cccc(NC(=S)N(CCN2CCOCC2)Cc2cc3cc4c(cc3[nH]c2=O)OCCO4)c1 | -3.3%
O=C(Nc1cccc(C(=O)O)c1)/C(=C/c1ccc([N+](=O)[O-])cc1)NC(=O)c1ccccc1 | -5.36%
CCOc1ccc(-n2c(SCC(N)=O)nnc2-c2cccnc2)cc1 | -5.57%
CC(=O)c1ccc(S(=O)(=O)N2CCC(Oc3ccc(-n4cnnn4)cc3)CC2)cc1 | 21.9%
COc1ccc(Nc2nc(N3CCN(S(C)(=O)=O)CC3)nc3ccccc23)c(OC)c1 | -22.7%
O=C1S/C(=C\c2ccccn2)C(=O)N1Cc1ccccc1F | 9.45%
CC1CCN(CC(O)COC2CC(C)CCC2C(C)C)CC1.Cl (stereo not drawn) | -70.4%
CCN(CC)CCNC(=O)c1ccc(Sc2ccc(C)cc2)c(NC(C)=O)c1 | -58.2%
CCn1cc(S(=O)(=O)N2CCN(c3ccc(Cl)cc3)CC2)cn1 | 7.96%
COc1ccc(-n2c(SCC(=O)NCc3cccs3)nnc2-c2ccoc2C)cc1 | -78%
CCOC(=O)C1(Cc2cccc(OC)c2)CCN(Cc2cnc(C)s2)CC1 | -12.2%
CC(=O)Nc1ccc(CN2CCCC(C(=O)c3ccc(C(F)(F)F)cc3)C2)cc1 (stereo not drawn) | -77.3%
Cc1ccccc1NCC(=O)N/N=C/c1c(C)c(C(=O)c2ccc(Cl)cc2)n2ccccc12 | -4.11%
Cc1ccc(NC(=O)c2cccs2)cc1NC(=O)c1cccc(F)c1 | 5.36%
Cc1ccccc1C(=O)Nc1ccc(Cl)cn1 | 6%

Compound | hERG current change (%, negative = inhibition) at 10uM
O=c1c2[nH]c3cccc(Cl)c3c2ncn1CCN1CCCCC1 | -21.9%
O=C1c2oc3ccc(Cl)cc3c(=O)c2C(c2cccc(Br)c2)N1CCO (stereo not drawn) | -13.1%
C=CCN(CC=C)C(=O)C1CC(=O)N(c2ccc(Br)cc2)C1 (stereo not drawn) | -59.2%
O=C(CSc1nnc(-c2ccncc2)o1)Nc1nncs1 | 15.5%
COc1cccc(CC2(CO)CCCN(Cc3cn[nH]c3C3CCCCC3)C2)c1 (stereo not drawn) | -45.1%
COc1ccc(CNCC(O)COCc2cccs2)cc1 (stereo not drawn) | -60.8%
COc1cccc(C(=O)C2CN(C)CC2c2ccc(Cl)cc2)c1 (stereo not drawn) | -66.4%
COc1cc(CN(C)Cc2cccc3ccccc23)cc([N+](=O)[O-])c1O | 11.9%
CN(CC(=O)Nc1ccc(F)c(F)c1F)C(=O)C1CCC1 | 9.13%
O=c1c2ccccc2nc2n1CCCCC2 | -4.17%
O=C(NC1(C(=O)NC2CCCCC2)CCCCC1)c1ccccn1 | 2.56%
CCOC(=O)c1ccc(NC2c3ccccc3C(=O)N2c2cccnc2)cc1 (stereo not drawn) | -57%
CCN1CCN(CC(=O)Nc2ccc(N(C)C)cc2)CC1.O=C(O)C(=O)O | -2.52%
O=C(CC(c1ccccc1)c1ccccc1)NCC(O)c1ccc([N+](=O)[O-])cc1 (stereo not drawn) | -58.1%
COc1ccc(CNC(=O)CNC(C)c2ccc(F)cc2)cc1.O=C(O)C(=O)O (stereo not drawn) | 5.06%
Oc1ccc(C2=Nn3c(nnc3-c3ccco3)SC2)cc1O | 0.591%
O=C(NCCN1CCN(C(=O)c2ccc([N+](=O)[O-])cc2)CC1)C(=O)Nc1ccc(F)cc1 | -76.8%
CCCC(=O)C1C(=O)CC(C)(C)C(c2cc(C)no2)C1=O (stereo not drawn) | -6.76%
O=C(/C=C/c1ccc([N+](=O)[O-])cc1)NCc1cccnc1 | -42.7%
Cn1c(CSCc2ccc(Cl)cc2)nnc1SCC(=O)Nc1nc2ccccc2s1 | 9.45%
CN1CCN(c2nc(-c3ccc(Br)cc3)nnc2-c2ccccc2)CC1 | -63.5%
